Consider 38 compounds from the supplement of paper PMC4894684.

Where a name gives a salt, the structure may show the parent alone. ± gives the standard deviation of the averaged measurements.

The subject of this assay is Toxoplasma gondii RH (in HFF). Briefly: parasite growth relative to the screen mean (all compounds = 100%); higher = less inhibition of parasite growth. Particulars: 5 µM; 72 h; oxygen 21 %. The procedure, abridged: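 Library compounds (10 mM DMSO stocks) were pin-transferred to 5 µM final onto confluent human foreskin fibroblasts in 96-well plates, then infected within 2 h with RH β-Gal–GFP Toxoplasma (MOI 1:5) and grown 72 h at 21% O2. Parasite number came from a CPRG β-Gal assay against in-plate standard curves. Growth is expressed relative to the screen mean (all compounds = 100%), averaged over two screens. Uninfected host-cell viability was checked by CellTiter-Blue.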
`N[C@@H](CSS(=O)(=O)O)C(=O)O` [S-Sulfo-L-cysteine sodium salt] returned a parasite growth of 101 ± 6.6%. In turn, `O=c1c(O)c(-c2ccc(O)cc2)oc2cc(O)cc(O)c12` [Kaempferol] returned a parasite growth of 155 ± 7.1%. Under `S=C(S)N1CCCC1` [Pyrrolidinedithiocarbamate ammonium] stands under 0%; under `Cc1cc(F)c(Nc2ncnc3cc(OCc4ccccc4)ccc23)cc1O`, 11.2 ± 13%. Compound `Cc1ccc([N+](=O)[O-])cc1S(=O)(=O)N(C)C` gave a parasite growth of 74.2 ± 14%. In turn, `CSc1cc2c(cc1C(F)(F)F)N(C(=O)Nc1cccnc1)CC2` came in with a parasite growth of 122 ± 30%.

In the case of `O=C(c1ccc(F)cc1)C1CCN(CCCCc2ccccc2)CC1` [4-(4-Fluorobenzoyl)-1-(4-phenylbutyl)-piperidine oxalate], the parasite growth was 110 ± 7.6%. In turn, `NC(=O)CCCCn1ccc(NC(N)=NCC(F)(F)F)n1` returned a parasite growth of 95.1 ± 10%. Under `Oc1ccc(C2CNCCc3c2cc(O)c(O)c3Cl)cc1` (stereo not drawn) [Fenoldopam hydrochloride] stands 105 ± 14%; under `O=C(/C=C/c1ccc(O)c(O)c1)O[C@H](Cc1ccc(O)c(O)c1)C(=O)O` [Rosmarinic acid], 110 ± 5.5%. Under `O=C(NCCN1CCCCC1)c1ccc(I)cc1` [N-[2-(Piperidinylamino)ethyl]-4-iodobenzamide] stands 118 ± 12%.

`O=C(Nc1ccccc1)c1cc([N+](=O)[O-])ccc1Cl`: the parasite growth was determined as 103 ± 18%. For the compound `N[C@@H](C(=O)O)c1ccc(C(=O)O)c(C(=O)O)c1`, the parasite growth was found to be 117 ± 7.7%. Consider `N[C@H](C(=O)O)c1ccc(C(=O)O)c(O)c1` [(S)-4-Carboxy-3-hydroxyphenylglycine], for which the parasite growth stood at 143 ± 25%. Regarding `C#CCN1C(C)=C(C(=O)OC)C(c2cccc([N+](=O)[O-])c2)C(C(=O)OCC)=C1C` (stereo not drawn), the parasite growth was 157 ± 2.2%. With `Nc1c(Br)cc(Br)cc1CN[C@H]1CC[C@H](O)CC1` [Ambroxol hydrochloride] the figure was 136 ± 3.2%; with `COc1ccc(Br)cc1S(=O)(=O)NC(=O)/C=C/c1ccccc1Cc1ccc2ccccc2c1`, 125 ± 12%; with `Nc1c2c(nc3ccccc13)CCCC2` [Tacrine hydrochloride], 130 ± 27%. Under `Oc1nc(-c2ccc(C(F)(F)F)cc2)nc2c1CSCC2` stands 136 ± 21%; under `CC1(C)CCC(C)(C)c2cc(C(=O)Nc3ccc(C(=O)O)cc3)ccc21`, 113 ± 4.7%. For `O=C(Nc1ccc(C(F)(F)F)cn1)N1CCN(c2ncccc2C(F)(F)F)CC1`, the parasite growth amounted to 135 ± 6.2%. Under `Cc1nc2sccn2c(=O)c1CCN1CCC(=C(c2ccccc2)c2ccc(F)cc2)CC1` stands 106 ± 24%; under `Cc1c(C(=O)N(C)C2CCCCC2)sc2nc3ccc(N)cc3n12`, 185 ± 31%; under `COc1cc(C[C@H]2C(=O)OC[C@@H]2Cc2ccc(OC)c(OC)c2)ccc1O` [Arctigenin], 125 ± 10%. Regarding `OC(CN1CCN(c2cccc(Cl)c2)CC1)C(c1ccccc1)c1ccccc1` (stereo not drawn), the parasite growth turned out to be 147 ± 28%.

As to `Cn1ccc2cc(NC(=O)Nc3cccnc3)ccc21`, the parasite growth was 129 ± 6.5%. Under `CC(=O)O[C@@H]1C[C@H]2C(C)(C)C(=O)C=C[C@]2(C)[C@H]2CC[C@@]3(C)[C@H](c4ccoc4)OC(=O)[C@H]4O[C@]43[C@@]21C` [Gedunin] stands 62.3 ± 9.6%; under `CCCCNC(=O)[C@@H]1Cc2ccccc2N1C(=O)[C@@H](N)CC` [Butabindide oxalate], 130 ± 7.7%; under `O=C1c2ccccc2S(=O)(=O)N1CCCCN1CCN(c2ncccn2)CC1` [Ipsapirone], 160 ± 46%. Under `CCOC(=O)[C@@H](C)Oc1cccc2c(=O)n(CC(=O)Nc3ccc4c(c3)OCCO4)ccc12` stands 118 ± 12%; under `CC(=O)N(O)[C@@H]1c2cc(C#N)ccc2OC(C)(C)[C@H]1O`, 92.8 ± 30%. With `COc1ccc2[nH]c([S+]([O-])Cc3ncc(C)c(OC)c3C)nc2c1` (stereo not drawn) [Omeprazole] the figure was 178 ± 7.3%. As for `N[C@@H](CS(=O)O)C(=O)O` [L-Cysteinesulfinic acid], the parasite growth worked out at 61 ± 6.7%. With `c1cc2c(cc1C1CCCCC1)c1c3n2CCNC3CCC1` (stereo not drawn) [Tetrindole mesylate] the figure was 13.2 ± 2.2%; with `CCN(CC)CCCC(C)Nc1nc(C)cc(Nc2ccc3nc(C)cc(N)c3c2)n1` (stereo not drawn), 127 ± 2.7%; with `Oc1cc2c(c(Cl)c1O)CCNCC2c1ccccc1` (stereo not drawn), 103 ± 32%.

On to `CCC1=C(C)CN(C(=O)NCCc2ccc(S(=O)(=O)NC(=O)N[C@H]3CC[C@H](C)CC3)cc2)C1=O` [Glimepiride], for which the parasite growth stood at 149 ± 43%. Under `COC(=O)Nc1ccc2[nH]cc(CCNC(C)=O)c2c1` stands 81 ± 2.9%.
